PubChem BioAssay
The source made the active and inactive calls.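 The calls were made as follows, unless noted: active = inhibition of the reporter signal at or above 50%; inactive = inhibition below 50%.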

Tests used:
[1] = inhibitors of TNFa-induced NFkB p65 translocation, primary screen, imaging, HUVEC, MLSMR starter and 10KST1 sets (AID 438;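 active = inhibition above 20% together with a positive visual image hit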;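 also: compound added about 3h40 before a 20 min TNFalpha stimulation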;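 as to inhibition: signal is the nuclear over cytoplasmic p65 intensity ratio per well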); conditions: HUVEC TNFa-induced p65 nuclear translocation; cell count: measured here: nuclei count (cytotoxicity indicator), at 2.08 µM; inhibition: at 2 µM, stronger effect = higher value, 0% TNFa-plus-vehicle, 100% no-TNFa wells
[2] = inhibitors of mutant huntingtin aggregation, primary screen, imaging, exon1htt(103Q)mCFP cells, high-content imaging (AID 483;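 active = visual image review flags a hit and inhibition of aggregation exceeds 20%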;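 also: compound exposure lasted 3 days before fixation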;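 as to nuclei count: percent of the per-plate median nuclei count of sample wells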); conditions: exon1htt(103Q)mCFP cell line, aggregate imaging, at 2 µM; inhibition of aggregation: stronger effect = higher value; nuclei count: measured here: cell count, toxicity
[3] = inhibitors of E-selectin induction by TNFa, primary screen, imaging, HUVEC, immunofluorescence, MLSMR starter and 10KST1 sets (AID 487;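 active = visually confirmed hit in the image check and inhibition above 20%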;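 as to inhibition: signal is fraction of cell area covered by stained E-selectin grains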;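 as to nuclei count: 100% = median nuclei count of all wells on the same plate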); conditions: HUVEC TNFalpha-induced E-selectin immunofluorescence imaging, at 2 µM; inhibition: stronger effect = higher value; nuclei count: measured here: cell number, toxicity
[4] = molecular target: Voltage-gated potassium channel subunit beta-2 (Rattus norvegicus) (UniProt P62483); assay: KvBeta enzyme negative modulators, primary screen, biochemical, NADPH fluorescence (AID 622;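 active = fluorescence slope higher than the sample average by over 3 SD, cut at about -0.22 in these data, passing the limit was not always enough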;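 also: slope of raw intensity against log time taken from 70 to 1610 s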); conditions: recombinant KvBeta, 4-cyanobenzaldehyde reduction, at 10 µM, stronger effect = higher value
Sequence of Voltage-gated potassium channel subunit beta-2 (Rattus norvegicus) (P62483 whole entry, looked up): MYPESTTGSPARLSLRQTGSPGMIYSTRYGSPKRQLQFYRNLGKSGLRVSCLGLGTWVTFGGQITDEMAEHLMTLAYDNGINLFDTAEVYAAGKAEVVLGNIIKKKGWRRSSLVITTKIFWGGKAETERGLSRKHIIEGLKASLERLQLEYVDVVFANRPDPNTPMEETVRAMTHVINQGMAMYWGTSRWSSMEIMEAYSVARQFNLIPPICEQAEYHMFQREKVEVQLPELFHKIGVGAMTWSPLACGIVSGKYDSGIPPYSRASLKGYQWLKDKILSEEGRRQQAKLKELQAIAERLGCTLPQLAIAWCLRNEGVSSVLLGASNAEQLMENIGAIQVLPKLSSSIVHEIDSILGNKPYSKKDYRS

[5] = molecular target: Voltage-gated potassium channel subunit beta-2 (Rattus norvegicus) (UniProt P62483); assay: KvBeta positive modulators, primary screen, biochemical, NADPH fluorescence (AID 623;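 active = NADPH fluorescence slope more negative than the mean of all samples by about 3 SD, 99.7% confidence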;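 also: fluorescence intensity change per second fitted from 20 to 320 s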); conditions: Recombinant KvBeta, NADPH fluorescence decrease slope, 10 min; at 10 µM; stronger effect = lower value
[6] = molecular target: Alpha-2C adrenergic receptor (Homo sapiens) (UniProt P18825); assay: modulators of alpha2C/GIRK thallium flux, primary screen, cell-based, HEK293 alpha2C/GIRK1/2 (AID 624;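 active = fluorescence slope after compound addition differing from the mean of all screened samples at 99.7% confidence, in either direction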;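 also: slope of fluorescence ratio to pre-addition baseline per second over 15 to 24 s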); conditions: thallium flux BTC fluorescence, at 10 µM, actives lie on both sides
Sequence of Alpha-2C adrenergic receptor (Homo sapiens) (P18825 whole entry, looked up): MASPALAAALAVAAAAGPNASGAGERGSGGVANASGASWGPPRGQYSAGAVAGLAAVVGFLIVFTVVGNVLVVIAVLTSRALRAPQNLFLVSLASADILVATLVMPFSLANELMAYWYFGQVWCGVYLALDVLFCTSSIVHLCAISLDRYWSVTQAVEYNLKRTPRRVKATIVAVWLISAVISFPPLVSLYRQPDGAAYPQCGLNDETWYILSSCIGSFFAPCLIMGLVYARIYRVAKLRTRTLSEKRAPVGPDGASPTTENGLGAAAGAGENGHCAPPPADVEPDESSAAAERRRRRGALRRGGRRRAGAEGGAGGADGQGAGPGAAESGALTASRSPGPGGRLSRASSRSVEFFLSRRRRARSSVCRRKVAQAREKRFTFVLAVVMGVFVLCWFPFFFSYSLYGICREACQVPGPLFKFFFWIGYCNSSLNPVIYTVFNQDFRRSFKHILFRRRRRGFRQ

[7] = inhibitors of Sendai virus-induced IRF3 signaling, primary screen, TLR/RLR signaling modifier project, cell-based, Sendai virus stimulus, luciferase, 10K MLSCN set (AID 602276;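 active = inhibition at or above 50% at 10 µM; inactive = inhibition below 50%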;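 also: firefly luciferase from ISG56 promoter only with Renilla not read in this screen; 0% = Sendai virus plus DMSO and 100% = medium plus DMSO without virus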); conditions: HEK293 RL24 IRF3 luciferase reporter, at 10 µM, stronger effect = higher value
[8] = inhibitors of poly I:C-induced TLR3 signaling, primary screen, cell-based, poly I:C stimulus, luciferase, 10K MLSCN set (AID 602277); conditions: HEK293-TLR3 RL24 IRF3 luciferase reporter, at 10 µM, stronger effect = higher value

## O=C(CSc1ncnc2c1cnn2Cc1ccccc1)Nc1ccc2c(c1)OCCO2
[1]
  cell count: 308
  inhibition: 0.9% (inactive)
[2]
  inhibition of aggregation: 27.1% (inactive)
  nuclei count: 94.9%
[3]
  inhibition: 11.1% (inactive)
  nuclei count: 94.2%
[4]
  fluorescence slope: -0.36 (inactive)
[5]
  NADPH fluorescence slope: -0.00015 (inactive)
[6]
  slope: 0.00683 (inactive)
[7]
  inhibition: 6.25% (inactive)
[8]
  inhibition: 17.7% (inactive)

## Cc1cc(Br)ccc1NC(=O)CNC(=O)CSc1n[nH]c(N)n1
[1]
  cell count: 390
  inhibition: -12.1% (inactive)
[2]
  inhibition of aggregation: -13.4% (inactive)
  nuclei count: 74.3%
[3]
  inhibition: -25.1% (inactive)
  nuclei count: 115%
[4]
  fluorescence slope: -0.58 (inactive)
[5]
  NADPH fluorescence slope: -3.3e-05 (inactive)
[6]
  slope: 0.00679 (inactive)
[7]
  inhibition: 13.4% (inactive)
[8]
  inhibition: 37.1% (inactive)

## COc1cc(NC(=O)C2CCCN2S(=O)(=O)c2cccc3cccnc23)cc(OC)c1OC (centres undefined)
[1]
  cell count: 667
  inhibition: 0.6% (inactive)
[2]
  inhibition of aggregation: 15.1% (inactive)
  nuclei count: 77.6%
[3]
  inhibition: -75.5% (inactive)
  nuclei count: 110%
[4]
  fluorescence slope: -0.598 (inactive)
[5]
  NADPH fluorescence slope: -3.4e-05 (inactive)
[6]
  slope: 0.00756 (inactive)
[7]
  inhibition: 14.4% (inactive)
[8]
  inhibition: 32% (inactive)

## Cc1ccccc1-n1c(=O)c2ccccc2n2nnnc12
[1]
  cell count: 789
  inhibition: -6.4% (inactive)
[2]
  inhibition of aggregation: -0.5% (inactive)
  nuclei count: 125%
[3]
  inhibition: -23.1% (inactive)
  nuclei count: 103%
[4]
  fluorescence slope: -0.517 (inactive)
[5]
  NADPH fluorescence slope: 2.5e-05 (inactive)
[6]
  slope: 0.00577 (inactive)
[7]
  inhibition: -17% (inactive)
[8]
  inhibition: -4.05% (inactive)

## CCn1c(C)cc(=S)c2ccccc21
[1]
  cell count: 587
  inhibition: -5.3% (inactive)
[2]
  inhibition of aggregation: -16.1% (inactive)
  nuclei count: 105%
[3]
  inhibition: -56.4% (inactive)
  nuclei count: 90.4%
[4]
  fluorescence slope: -0.611 (inactive)
[5]
  NADPH fluorescence slope: -2.2e-05 (inactive)
[6]
  slope: 0.00608 (inactive)
[7]
  inhibition: 1.4% (inactive)
[8]
  inhibition: 12.6% (inactive)

## COc1cccc(OC)c1OCCNCCO
[1]
  cell count: 632
  inhibition: -3.4% (inactive)
[2]
  inhibition of aggregation: 7.9% (inactive)
  nuclei count: 118%
[3]
  inhibition: 8.1% (inactive)
  nuclei count: 90.6%
[4]
  fluorescence slope: -0.436 (inactive)
[5]
  NADPH fluorescence slope: 3.2e-05 (inactive)
[6]
  slope: 0.00544 (inactive)
[7]
  inhibition: 13.1% (inactive)
[8]
  inhibition: 20.6% (inactive)

## CN(C)S(=O)(=O)NC(c1ccccc1)c1ccccc1
[1]
  cell count: 671
  inhibition: 5.8% (inactive)
[2]
  inhibition of aggregation: 3.3% (inactive)
  nuclei count: 102%
[3]
  inhibition: 14.6% (inactive)
  nuclei count: 99.9%
[4]
  fluorescence slope: -0.413 (inactive)
[5]
  NADPH fluorescence slope: -3.1e-05 (inactive)
[6]
  slope: 0.00605 (inactive)
[7]
  inhibition: 20.5% (inactive)
[8]
  inhibition: 21.8% (inactive)

## CC(=O)Nc1c(C(=O)C2CC2)oc2ccccc12
[1]
  cell count: 514
  inhibition: 2.2% (inactive)
[2]
  inhibition of aggregation: -10.5% (inactive)
  nuclei count: 102%
[3]
  inhibition: -8.1% (inactive)
  nuclei count: 117%
[4]
  fluorescence slope: -0.448 (inactive)
[5]
  NADPH fluorescence slope: -2.5e-05 (inactive)
[6]
  slope: 0.00698 (inactive)
[7]
  inhibition: -3.28% (inactive)
[8]
  inhibition: 2.69% (inactive)

## Cn1cnc(S(=O)(=O)NCc2cccs2)c1
[1]
  cell count: 417
  inhibition: 10.8% (inactive)
[2]
  inhibition of aggregation: -26.8% (inactive)
  nuclei count: 101%
[3]
  inhibition: -43.8% (inactive)
  nuclei count: 132%
[4]
  fluorescence slope: -0.541 (inactive)
[5]
  NADPH fluorescence slope: 3.3e-05 (inactive)
[6]
  slope: 0.00567 (inactive)
[7]
  inhibition: -2.25% (inactive)
[8]
  inhibition: 6.69% (inactive)

## C=CCSC1=C(C#N)C(c2ccccc2OCC)CC(=O)N1 (centres undefined)
[1]
  cell count: 328
  inhibition: -4.1% (inactive)
[2]
  inhibition of aggregation: 12.8% (inactive)
  nuclei count: 99%
[3]
  inhibition: 12.5% (inactive)
  nuclei count: 105%
[4]
  fluorescence slope: -0.306 (inactive)
[5]
  NADPH fluorescence slope: 1.7e-05 (inactive)
[6]
  slope: 0.00314 (inactive)
[7]
  inhibition: 6.62% (inactive)
[8]
  inhibition: 24.6% (inactive)

## CCn1c(C(C#N)/C(=N\S(=O)(=O)c2cccs2)c2ccccc2)nc2ccccc21 (centres undefined)
[1]
  cell count: 694
  inhibition: 25.4% (active)
[2]
  inhibition of aggregation: -17.3% (inactive)
  nuclei count: 94.2%
[3]
  inhibition: -188% (inactive)
  nuclei count: 119%
[4]
  fluorescence slope: -0.493 (inactive)
[5]
  NADPH fluorescence slope: -3.2e-06 (inactive)
[6]
  slope: 0.00669 (inactive)
[7]
  inhibition: 10.5% (inactive)
[8]
  inhibition: 40.9% (inactive)

## COC(=O)c1c(NC(=O)CSc2nnnn2C)sc(C)c1C
[1]
  cell count: 446
  inhibition: -0.5% (inactive)
[2]
  inhibition of aggregation: -4.7% (inactive)
  nuclei count: 95.6%
[3]
  inhibition: 30.9% (inactive)
  nuclei count: 101%
[4]
  fluorescence slope: -0.374 (inactive)
[5]
  NADPH fluorescence slope: -3.1e-05 (inactive)
[6]
  slope: 0.00478 (inactive)
[7]
  inhibition: -19% (inactive)
[8]
  inhibition: -14.9% (inactive)

## COc1ccc2[nH]c(C)c(CCN3C(=O)OC(C)(C)C3(C)O)c2c1 (centres undefined)
[1]
  cell count: 754
  inhibition: -4% (inactive)
[2]
  inhibition of aggregation: -15.3% (inactive)
  nuclei count: 97.3%
[3]
  inhibition: -2.5% (inactive)
  nuclei count: 111%
[4]
  fluorescence slope: -0.561 (inactive)
[5]
  NADPH fluorescence slope: -4.3e-05 (inactive)
[6]
  slope: 0.00701 (inactive)
[7]
  inhibition: 6.33% (inactive)
[8]
  inhibition: 23.6% (inactive)

## COc1ccc(S(=O)(=O)N2CCC(C(=O)Nc3c(F)cccc3F)CC2)cc1
[1]
  cell count: 741
  inhibition: -9.2% (inactive)
[2]
  inhibition of aggregation: 7% (inactive)
  nuclei count: 108%
[3]
  inhibition: -55.4% (inactive)
  nuclei count: 126%
[4]
  fluorescence slope: -0.392 (inactive)
[5]
  NADPH fluorescence slope: 3.8e-05 (inactive)
[6]
  slope: 0.00504 (inactive)
[7]
  inhibition: -10.2% (inactive)
[8]
  inhibition: 1.61% (inactive)
